The whole screen tested about 16,000 compounds, of which about 5,100 (32%) were called active. About 25% were inconclusive and are not listed. This is one part of the list. Unmarked numbers belong to inactive results. The call rests on the fitted dose curve; in most records, active means well fitted curve in the direction sought with a large enough effect; inconclusive means small, poorly fitted or top-dose-only effect, or effect the other way; inactive means no such curve, though single readings can be large or run the other way.
target: Cytochrome P450 3A4 (Homo sapiens) (UniProt P08684); assay: Cytochrome panel assay with activity outcomes; settings: recombinant CYP, pro-luciferin dealkylation, luminescence, p450-cyp3a4; series mostly up to 57.1 µM; activity, negative = inhibition: at the top concentration
Sequence (P08684 whole entry, looked up): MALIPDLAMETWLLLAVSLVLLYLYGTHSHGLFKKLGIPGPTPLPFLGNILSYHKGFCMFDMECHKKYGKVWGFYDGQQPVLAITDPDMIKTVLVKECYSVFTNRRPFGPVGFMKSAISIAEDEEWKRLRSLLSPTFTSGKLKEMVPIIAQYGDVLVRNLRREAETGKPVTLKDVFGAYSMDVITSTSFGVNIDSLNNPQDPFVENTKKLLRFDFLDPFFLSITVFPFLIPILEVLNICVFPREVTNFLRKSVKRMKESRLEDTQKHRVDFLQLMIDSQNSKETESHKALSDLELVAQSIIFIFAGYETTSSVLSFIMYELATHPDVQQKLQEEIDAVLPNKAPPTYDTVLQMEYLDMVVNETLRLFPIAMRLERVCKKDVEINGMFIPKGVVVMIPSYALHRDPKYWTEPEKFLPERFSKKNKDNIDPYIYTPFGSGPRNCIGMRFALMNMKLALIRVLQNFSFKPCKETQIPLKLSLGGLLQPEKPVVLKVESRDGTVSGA
On the % scale 0 is the no-effect control and ±100 the full control effect.

| SMILES | activity, negative = inhibition | AC50 |
| --- | --- | --- |
| Clc1cc2c(c(CSC3=NCN(CC4CC4)CN3)c1)OCOC2 | -21.4% [at 11.4 µM] |  |
| Cc1ccc(CSc2nc3c(c(SCC(=O)O)n2)CCCC3)cc1 | 8.65% |  |
| Cc1ccc(-n2ccnc2SCC(=O)N(CC(C)C)C2CCS(=O)(=O)C2)c(C)c1 (stereo not given) | -16.9% [at 2.29 µM] |  |
| CC(=O)NCCNc1ncncc1-c1ccccc1C |  | 2.51 µM (active) |
| COCCn1c(=O)c(-c2ccccc2)nc2cnc(Nc3ccccc3)nc21 |  | 12.6 µM (active) |
| Cn1c(=O)c(-c2cccs2)nc2cnc(Oc3ccccc3)nc21 | 7.32% |  |
| CCCn1nnc(NC(=O)c2ccc(-c3cccc(Cl)c3)o2)n1 |  | 28.2 µM (active) |
| Nc1nc(-c2ccc3ccccc3c2)cc(-c2cc(-c3ccc4ccccc4c3)nc(N)n2)n1 | -3.3% [at 11.4 µM] |  |
| CN(C)c1ccc(-c2cc(Nc3ccc(F)cc3)ncn2)cc1 |  | 10 µM (active) |
| NC(=O)C[C@H](N)C(N)=O | 2.14% [at 11.4 µM] |  |
| Clc1ccccc1-c1ccc2ncnc(NCc3cccnc3)c2c1 |  | 2 µM (active) |
| Cc1cc(C)n(-c2ccc(F)cc2)c(=O)c1C(=O)O | -11% |  |
| COc1ccc(-c2ccc3c(n2)CCCN3C[C@H](O)CN2CCCc3nc(-c4ccc(Br)cc4)ccc32)cc1 | -28.9% [at 11.4 µM] |  |
| OCCN(CCO)c1ncnc2nc[nH]c12 | -5.25% [at 11.4 µM] |  |
| Cc1cc(C)n(-c2nc(NC(C)C)nc(NC(C)C)n2)n1 | 0.214% [at 11.4 µM] |  |
| NC(=S)SCCC(=O)O | -7.17% [at 11.4 µM] |  |
| Cc1ccc(OCC(=O)N2CCN(c3ccc([N+](=O)[O-])c(N4CCOCC4)c3)CC2)cc1 |  | 7.08 µM (active) |
| COCCNC(=O)COc1ccc(Oc2ccccc2)cc1 |  | inactive |
| C1CCc2c(nc3nnnn3c2NC2CCCC2)C1 | -17.9% |  |
| Cc1nc(CN2CCCCC2)c(O)c(=O)[nH]1 | -5.47% [at 11.4 µM] |  |
| OC[C@@H]1O[C@@H](N2CCN([C@@H]3O[C@@H](CO)[C@@H](O)[C@H](O)[C@H]3O)CC2)[C@@H](O)[C@H](O)[C@H]1O | 2.3% [at 11.4 µM] |  |
| COc1ccc(OCCn2c(C)c(/C=N/n3cnnc3)c3ccccc32)cc1 |  | 0.501 µM (active) |
| O=C(N/N=C/c1cccc([N+](=O)[O-])c1)c1cc2c(ccc3ccccc32)o1 | -7.91% [at 2.29 µM] |  |

| SMILES | activity, negative = inhibition | AC50 |
| --- | --- | --- |
| Clc1ccccc1-c1nc(NCc2cccnc2)c2ccccc2n1 |  | 2.51 µM (active) |
| C[C@@H](C(=O)Nc1ccc2ccccc2c1)[C@@H]1C[C@@]1(C)[C@@H](NC(=O)OCc1ccccc1)c1ccccc1 |  | 7.94 µM (active) |
| CCC/C=C(\CCC)C(NC(=O)c1cccs1)c1ccc(C(=O)OC)cc1 (stereo not given) |  | 1.26 µM (active) |
| CS(=O)(=O)N1CCC2(CCN(Cc3nccs3)CC2)CC1 | -3.65% |  |
| Oc1ccccc1-c1nnc(-c2ccc(C(F)(F)F)cc2)o1 | 6.83% |  |
| CS(=O)(=O)N1CCC[C@@]2(CCN(C(c3ccccc3)c3ccccc3)C2)C1 |  | 10 µM (active) |
| COc1ncc2nc(-c3ccccc3)c(=O)n(C)c2n1 | -25.8% |  |
| Nc1nc(N)nc(CCCc2nc(N)nc(N)n2)n1 | -12.5% [at 11.4 µM] |  |
| O=C(Nc1cccc(NC(=O)c2ccccc2[N+](=O)[O-])n1)c1ccccc1[N+](=O)[O-] |  | 10 µM (active) |
| CCN(CC)CCNC(=O)Cn1nc(-c2ccc(C)cc2)ccc1=O | -12.6% |  |
| Cc1nnc(NS(=O)(=O)c2ccc(N)cc2)s1 | -9.45% [at 25.6 µM] |  |
| O=S(=O)(C=C(c1ccccc1)c1ccccc1)c1ccccc1 | 3.56% |  |
| O=C(Oc1oc(-c2ccco2)nc1C=Nc1ccc(Cl)cc1)c1ccco1 | 0.287% |  |
| Cc1ncc([N+](=O)[O-])n1CCOC(=O)NC(NCc1ccccc1)C(Cl)(Cl)Cl (stereo not given) |  | 15.8 µM (active) |
| CC(=NC1CCCCC1)c1ccccc1O | -3.59% [at 11.4 µM] |  |
| Cc1cccc(C(=O)NCN2CCN(c3ccccc3C#N)CC2)c1 | -18.3% |  |
| FC(F)(F)c1ccccc1-c1nccc(NCc2cccs2)n1 |  | 2 µM (active) |
| Nc1cc(Cl)nc(N/N=C/c2ccccc2[N+](=O)[O-])n1 |  | 14.1 µM (active) |
| Cc1oc(-c2ccccc2F)nc1CS(=O)(=O)CC(=O)NCCCN(C)C1CCCCC1 |  | 10 µM (active) |
| CCCCNN | -7.03% [at 11.4 µM] |  |
| COc1cccc(-c2nccc(NCc3cccc(C)c3)n2)c1 |  | 3.98 µM (active) |
| CC(=O)O[C@]1(C)N=NC2(CCCCC2)O1 | -7.61% [at 11.4 µM] |  |
